Screening results: PubChem, National Center for Advancing Translational Sciences (NCATS)
TRHR ag: activates the human TRH receptor | P34981 | TRHR cells, calcium flux fluo-8, FDSS agonist mode | activation, % at 2 µM | hit rate 0.18% among 360,000
Target sequence (P34981 whole entry, looked up): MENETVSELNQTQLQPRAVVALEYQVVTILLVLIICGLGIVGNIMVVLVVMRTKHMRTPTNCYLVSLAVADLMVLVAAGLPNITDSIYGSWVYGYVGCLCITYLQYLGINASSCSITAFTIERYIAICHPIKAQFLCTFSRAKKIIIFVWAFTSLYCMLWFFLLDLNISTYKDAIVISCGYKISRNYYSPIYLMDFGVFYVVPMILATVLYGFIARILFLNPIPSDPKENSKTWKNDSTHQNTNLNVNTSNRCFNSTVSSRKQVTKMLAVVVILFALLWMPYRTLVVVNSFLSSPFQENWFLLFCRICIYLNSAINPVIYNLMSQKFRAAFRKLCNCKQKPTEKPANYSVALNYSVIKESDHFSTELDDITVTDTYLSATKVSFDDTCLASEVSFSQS
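TRHR-expressing cells loaded with fluo-8 calcium dye; 23 nL library compound pin-transferred, kinetic FDSS fluorescence (Ex 480/Em 530) recorded about 180 s for agonist-induced calcium release, before a 10 nM TRH EC20 addition for potentiator mode.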
D1 potentiator: potentiators of human D1 dopamine receptor | P21728 | HEK293 TREx D1 cells, calcium flux, dopamine EC20 potentiation | potentiation, % at 10 µM | hit rate 0.036% among 360,000; in the data active = potentiation above about 30%
GRP78 ERSR act: inducers of ER stress response in human glioma cells | hit rate 0.02% among 420,000 | Potency, µM, actives largely listed as activators | U87-MG GRP78 promoter luciferase reporter, 16 h | AID 602332; active = well fitted activation curve with a large enough effect; inconclusive = small, poorly fitted or top-dose-only effect; inactive = no such curve, though single readings can be large or run the other way; note: series mostly up to about 76 µM; nearly all actives have a fitted effect of over 35% in size
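ERSR induction read as luciferase luminescence (Bright-Glo, 10 min at room temperature) in stably transfected human U87-MG glioma cells exposed to compounds for 16 h, using GRP78 as sensor.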
D1 antagonist: human D1 dopamine receptor antagonism; P21728; HEK293 TREx D1 cells, calcium flux, dopamine EC80; active compounds read low; activity change, negative = inhibition, % at 10 µM; hit rate 3.2% among 360,000; AID 504652; in the data active = activity change below about -30%
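Using tetracycline-induced force-coupled D1 Hek293 cells and a calcium dye, signals were followed for 180 s after compound, then for 180 s after EC80 dopamine, to detect inhibitors.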
TRHR enhancer: allosteric enhancers of human TRH receptor | TRHR cells, fluo-8 calcium fluorescence, EC20 TRH enhancement | enhancement, % at 2 µM | hit rate 0.66% among 360,000 | AID 493056; in the data active = enhancement above about 30%
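Enhancer read-out: after compound pinning and an initial kinetic agonist-mode read, an EC20 of TRH (10 nM final) was injected and fluo-8 calcium signal (Ex 480/Em 530) followed at 1 s/cycle for 100 cycles in TRHR-expressing cells.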
D1 ag: agonists of human D1 dopamine receptor; P21728; HEK293 T-REx D1 cells, calcium flux, agonist mode; activation, % at 2 µM; hit rate 1% among 360,000
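Agonism was scored from calcium flux recorded over 180 s (1 read/s) after pintool compound addition, following a 10-cycle baseline. Cells were inducible force-coupled HEK293 TREx D1, plated overnight at 30 C and loaded with no-wash calcium dye.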
Each line names hits and unclear results; the compound was inactive in the other large screens; ! = a repeat was not active. Rows were chosen to be rich in hits. Some 4% of all compounds tested hit in one or more screens of this group. Cut-off read from the data, not from the text of the source, unless noted: active = activation above about 30%; inactive = the rest.

CCC(C)c1c(N)n(S(=O)(=O)c2ccc(C)cc2)oc1=O (configuration not stated)	none (no result: TRHR ag, D1 potentiator, D1 antagonist, TRHR enhancer, D1 ag)
CN1CCc2cccc3c2[C@@H]1Cc1ccc(O)c(O)c1-3	D1 antagonist -58
COc1ccc(OC)c(NC(=O)c2cnc(N3CCCC3)nc2C)c1	none (no result: GRP78 ERSR act)
COC(=O)N1C(=O)[C@@](CC(C)C)(c2ccccc2)N1C(=O)OC	none (no result: GRP78 ERSR act)
Cc1cccc(C2NC(=O)c3c(sc4c3CCN(C)C4)N2)c1O (configuration not stated)	TRHR enhancer 47.3
O=C(Nc1ccccc1N1CCCC1)c1ccc(Cl)cc1Cl	D1 antagonist -33
Cc1cc(=O)oc(C)c1C(=O)Nc1cccc2ccccc12	none
CCC(C)c1ccc(S(=O)(=O)Nc2cccnc2)cc1 (configuration not stated)	D1 antagonist -51.3
Cc1ccc(S(=O)(=O)Nc2cccnc2)cc1C	none
CN(C)c1ccc(/C=C/C(=O)c2c(O)c3ccccc3oc2=O)cc1	TRHR ag 38.4, D1 ag 155.8
CCN(CC)S(=O)(=O)c1ccc(N2CCN(c3ccccc3O)CC2)nc1	none
Cc1ccc(Cn2cnc3sc4c(c3c2=O)CCC4)c(C)c1	D1 potentiator 38.0
COc1ccc(-n2cc(C(=O)c3cc(Cl)ccc3O)cc(C#N)c2=O)cc1	D1 antagonist -35
COc1ccc(C2CC(c3ccco3)n3ncnc3N2)cc1 (configuration not stated)	TRHR enhancer 37
CN(CC(=O)Nc1ccc([N+](=O)[O-])cc1Br)Cc1c(F)cccc1Cl	D1 antagonist -32
CCC(C)(C)NC(=O)C(OC(=O)c1ccco1)c1ccccc1F (configuration not stated)	none
CCOC(=O)N1CCN(C(=O)CN(c2cc(C)ccc2OC)S(=O)(=O)c2ccc(C)cc2)CC1	D1 antagonist -38
COc1cc(/C=C(\C#N)c2nc3c(s2)CCCC3)ccc1O	TRHR ag 40, D1 ag 60 (no result: GRP78 ERSR act)
COc1ccc(NC(=O)CCC(=O)OCC(=O)c2ccc(Oc3ccc([N+](=O)[O-])cc3)cc2)cc1	none
CCOc1ccccc1NS(=O)(=O)c1ccc(-c2cnc(C3CC3)o2)cc1	D1 antagonist -38!
CCOC(=O)C(C)On1c(-c2ccccc2)nc2ccc([N+](=O)[O-])cc21 (configuration not stated)	none
Cc1ccc(-c2noc(CCC(=O)NCCCN3CCN(c4ccc(F)cc4)CC3)n2)cc1	D1 antagonist -82.5
COCCCNc1nc2c(c(=O)[nH]c(=O)n2C)n1CCCc1ccccc1	none
O=C(CCS(=O)(=O)c1ccccc1F)Nc1ccc(N2CCN(Cc3ccccc3)CC2)cc1	D1 antagonist -39
Nc1nonc1-n1nnc(C(=O)N/N=C/c2ccc(Br)cc2)c1-c1ccc2c(c1)OCO2	D1 ag 47
COc1ccc(NC(=O)c2ccccc2C(=O)N2CCCCC2)cc1	none
C[C@@H]1CN([C@@H](C)CO)S(=O)(=O)c2ccc(Br)cc2O[C@H]1CN(C)C(=O)c1ccccc1F	none (no result: TRHR ag, D1 potentiator, D1 antagonist, TRHR enhancer, D1 ag)
CC12CCC(C(=O)Nc3ccccc3)(C/C1=N\O)C2(C)C (configuration not stated)	none
CCN(CC)CC#CCC(O)(c1ccccc1)c1ccc(Br)cc1 (configuration not stated)	D1 antagonist -40, D1 ag 32
CCN(CC)C(=O)c1ccc(Nc2nnc(C)c3ccccc23)cc1	none
CCCCCCCCN=C1NC(=O)CS1	none
O=C(NC1CCCN(Cc2ccc(Cl)cc2)C1)c1ccnc(Cl)c1 (configuration not stated)	TRHR enhancer 32
CCCN(CCC)Cc1c(C(=O)N/N=C/c2cccs2)nnn1-c1nonc1N	none
O=C(NC1CSCC1OC(=O)c1ccccc1)c1ccccc1 (configuration not stated)	D1 antagonist -39
Clc1ccc2[nH]c3c(N4CCC5(CC4)OCCO5)ncnc3c2c1	D1 antagonist -35
COc1ccc(NC(=O)CSc2c(C)n[nH]c2C)cc1	none
O=C(CCCSc1ccc(Cl)cc1)Nc1cc(S(=O)(=O)N2CCOCC2)ccc1O	D1 antagonist -45
Cc1cccc(-n2nnc(C(=O)NC3CCCc4ccccc43)c2N)c1 (configuration not stated)	none (no result: TRHR ag, D1 potentiator, D1 antagonist, TRHR enhancer, D1 ag)
Nc1nonc1-n1nnc(C(=O)N/N=C/c2ccoc2)c1CSc1ccc(Cl)cc1	D1 antagonist -39.7
Cc1ccc(SCc2ccc(C(=O)Nc3ccccc3C(=O)NC(C)C)cc2)cc1	none
CN(C)c1ccc(C(=O)N/N=C/c2ccccn2)cc1	D1 antagonist -40
O=C(NC(NC(=S)Nc1cc(Cl)ccc1Cl)C(Cl)(Cl)Cl)c1ccco1 (configuration not stated)	D1 antagonist -40
O=C(CN1CCCCCC1)Nc1ccc(Oc2ccccc2)cc1	D1 antagonist -38, D1 ag 67
CCCOC(=O)CC1C(=O)NCCN1Cc1cc(OC)cc(OC)c1 (configuration not stated)	none
O=C(COc1ccc(Cl)cc1)OCc1cc(=O)n2nc(C3CC3)sc2n1	none
C[C@@H](NC(=O)[C@@H]1Cc2ccccc2CN1C(=O)OC(C)(C)C)C(=O)NC1CCCC1	D1 antagonist -40.5
CNC(=S)N1N=C(c2ccc(C)cc2)CC1c1ccc(OC)cc1 (configuration not stated)	D1 antagonist -40
Fc1ccc2[nH]c3c(N4CCc5ccccc5C4)ncnc3c2c1	D1 antagonist -35
CCN(CC)c1ccc(/C=C(\C#N)C(=O)NCc2ccccc2)cc1	D1 ag 57.7
CCCc1cc(C(=O)N2CCN(c3ccccc3C)CC2)cs1	D1 antagonist -43
Cc1ccsc1C(=O)NCC(=O)OCc1ccccc1	D1 antagonist -30
CC(C)CC(N)c1cn([C@@H](CCC(=O)O)C(=O)N2CCNCC2)nn1 (some centres not stated)	none
O=C(Cc1cccs1)Nc1cccc(-c2nc3cc4ccccc4cc3[nH]2)c1	D1 antagonist -38
Cc1cc(-c2cc(C(=O)NCc3ccccc3)on2)nc(NC2CCCC2)n1	none
CCOC(=O)Cc1csc(NC(=O)c2cc(C)c(C)s2)n1	D1 antagonist -35
O=C(N/N=C1/CCSC1)c1cccc([N+](=O)[O-])c1	none
Cc1c(C(=O)NNC(=O)Nc2ccc([N+](=O)[O-])cc2)oc2ccccc12	none
COc1ccc(-c2csc3nc(C)n(-n4cccc4)c(=O)c23)cc1OC	none
O=C(/C=C/c1cccc(F)c1)NCc1ccc2c(c1)OCO2	D1 antagonist -34.9
CC1CCN(C(=O)CN(C)S(=O)(=O)c2cccc3nsnc23)CC1	none
C=CCn1c(O)c(N=Nc2ccccc2O)c2ccccc21	D1 ag 41
